Assay [1] is described as follows: NCI Yeast Anticancer Drug Screen. Data for the rad50 strain (AID 155).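 Further: 0% = growth of vehicle-only cultures of the same strain.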 The note with it: S. cerevisiae rad50 strain growth inhibition; at 50.0 µM; stronger effect = higher value. Put shortly:
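Compounds were tested on a yeast strain with an engineered DNA damage repair alteration; the reported value is growth inhibition normalised to vehicle treatment.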

A short description of assay [2]: NCI Yeast Anticancer Drug Screen. Data for the mec2-1 strain (AID 157). The note with it: S. cerevisiae mec2-1 strain, at 50.0 µM, stronger effect = higher value. Put shortly:
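Each compound was tested on mec2-1 yeast, a strain altered in DNA damage repair or cell cycle control. Growth inhibition is reported relative to vehicle.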

Assay [3] can be described thus: NCI Yeast Anticancer Drug Screen. Data for the sgs1 mgt1 strain (AID 161).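 Further: 0% = growth of cultures given vehicle only.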 The note with it: S. cerevisiae sgs1 mgt1 strain, at 50.0 µM, stronger effect = higher value. In short, it runs like this:
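Inhibition of yeast growth, normalised to vehicle-treated controls, is reported for a strain bearing genetic alterations in DNA damage repair.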

The nature of assay [4]: NCI Yeast Anticancer Drug Screen. Data for the cln2 rad14 strain (AID 165).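 Further: 0% = growth equal to vehicle treated cultures.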 The note with it: S. cerevisiae cln2 rad14 strain, at 50.0 µM, stronger effect = higher value. Put shortly: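 Test compounds were added to cln2 rad14 yeast cultures; inhibition of growth was then determined by comparison with vehicle treatment.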
Assay [5] in a line: NCI Yeast Anticancer Drug Screen. Data for the bub3 strain (AID 167). Conditions: S. cerevisiae bub3 mutant strain, at 50.0 µM, stronger effect = higher value. In short, it runs like this:
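Growth of a checkpoint-deficient yeast mutant is measured after compound exposure. Values represent inhibition relative to vehicle.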

Assay [6] is described as follows: NCI Yeast Anticancer Drug Screen. Data for the mlh1 rad18 strain (AID 175). The note with it: S. cerevisiae mlh1 rad18 strain growth inhibition; at 50.0 µM; stronger effect = higher value. Put shortly:
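Inhibition values reflect reduced growth of mutant yeast versus vehicle-treated controls following compound exposure; the mutations affect DNA damage repair.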

The panel holds about 79,000 compounds, 15% with a hit somewhere; the sample as a whole holds those more often. Unmarked numbers belong to inactive results. Activity calls are given as the source filed them. No stated cut-off is given here; in the data, active means growth inhibition above about 70%; inactive means the rest.

`OC(c1nc2ccccc2s1)(C(F)(F)F)C(F)(F)F`: the growth inhibition is -14.2% in assay [1]; -20.1% in assay [2]; -9.5% in assay [3]; 18.4% in assay [4]; -13% in assay [5]; 38.4% in assay [6].
As for `Cn1c2ccccc2c2nnc(N/N=C/c3cccs3)nc21`, the growth inhibition in assay [1] is -15.6%; in assay [2], -9.2%; in assay [3] it was -9.6%; in assay [4] it was -32.2%; in assay [5], -10.6%; in assay [6], 10.7%.
On to `CC(=O)OC(C)C(C)Br` (stereo not given), for which the growth inhibition in assay [1] was 9.75%; in assay [2], 4.4%; in assay [3], -9.35%; in assay [4], -25.1%; in assay [5], -13%; in assay [6] it was 4.9%.
In the case of `CCCC(=O)OCc1ccc(Cl)cc1`, the growth inhibition was 24.6% in assay [1]; 12.8% in assay [2]; 6.9% in assay [3]; 5.15% in assay [4]; 6.55% in assay [5]; 3.35% in assay [6].
In the case of `CC(=O)c1ccc(C(=O)O)cc1`, the growth inhibition in assay [1] was 13.7%; in assay [2] it was -11.6%; in assay [3], 2.45%; in assay [4], -0.15%; in assay [5], -4.3%; in assay [6], 6.15%.
On to `CCC(=O)C1(N2CCOCC2)CCN(CCCC(=O)c2ccc(F)cc2)CC1`, for which the growth inhibition in assay [1] was -25.4%; in assay [2], -9.45%; in assay [3] it was -1.75%; in assay [4], 1.5%; in assay [5] it was -0.3%; in assay [6], 22.1%.
For `CSC1(C)CC2C(CC1N1CCOCC1)C2(C)C` (stereo not given), the growth inhibition in assay [1] was -28.4%; in assay [2], -33.9%; in assay [3] it was -41.6%; in assay [4] it was -14.2%; in assay [5] it was -33.4%; in assay [6], -26.2%.
`COc1ccc(C(=O)CC2=Nc3nnc(CCCCCCCc4nnc5n4C(=O)C(CC(=O)c4ccc(OC)cc4)=N5)n3C2=O)cc1`: the growth inhibition is -5.95% in assay [1]; -1.9% in assay [2]; -16.4% in assay [3]; 18.9% in assay [4]; 0.1% in assay [5]; -24.1% in assay [6].
For `CN1C(=O)C2CC(=O)N(Cc3ccccc3)C(=O)C2C1=O` (stereo not given), the growth inhibition in assay [1] is 0.5%; in assay [2] it was -16.1%; in assay [3], -1.05%; in assay [4], 9.3%; in assay [5] it was -5.4%; in assay [6] it was -1.35%.
Regarding `CCCCCCCCC(Cl)C(Cl)CCCCCCCC(=O)OC` (stereo not given), the growth inhibition was -30.2% in assay [1]; -33% in assay [2]; -20.3% in assay [3]; -13.8% in assay [4]; -5.15% in assay [5]; -22.1% in assay [6].
As for `O=c1[nH]c(=O)n(COCc2ccccc2)c2ccccc12`, the growth inhibition in assay [1] is 5.1%; in assay [2], -12.2%; in assay [3], 65.2%; in assay [4] it was 12.7%; in assay [5], 37.7%; in assay [6] it was -18.4%.
In the case of `CN(C)c1ccc(C2(c3ccc(N(C)C)cc3)c3ccccc3C(=O)N2N)cc1`, the growth inhibition in assay [1] was 54.1%; in assay [2], 34.5%; in assay [3], 18.2%; in assay [4], 43.5%; in assay [5], 77.5% (active); in assay [6], 21.7%.
`O=S1(=O)c2ccc(cc2)N=CC=Nc2ccc1cc2`: the growth inhibition in assay [1] was 5.25%; in assay [2], -11.7%; in assay [3], 10%; in assay [4] it was -2.4%; in assay [5] it was 14.3%; in assay [6], 12.1%.
As to `CCOC(=O)c1c(Br)c(-c2ccc(OC)cc2)c(Br)n1C`, the growth inhibition was -12.8% in assay [1]; 9.8% in assay [2]; -22.2% in assay [3]; -48% in assay [4]; -39% in assay [5]; -5.95% in assay [6].
For `O=C(O)c1cc(-c2ccccc2O)nc2ccccc12`, the growth inhibition in assay [1] was -19.5%; in assay [2], -7.1%; in assay [3], -5.2%; in assay [4] it was 16.3%; in assay [5], -1.35%; in assay [6] it was -1.5%.
Consider `N.N.N.N.N.O=S(=O)([O-])S(=O)(=O)[O-].[Co+3]`, for which the growth inhibition in assay [1] was 9.15%; in assay [2], 16.4%; in assay [3], 13%; in assay [4] it was 23.2%; in assay [5], -2.05%; in assay [6], -9%.
Turning to `CN(C)CC1CCC(=C2CCCC2)C1=O` (stereo not given), the growth inhibition in assay [1] is -8.9%; in assay [2], -10.7%; in assay [3], 11.8%; in assay [4], 6.2%; in assay [5], 3.6%; in assay [6], 20.6%.
Take `Cc1cc[n+](CC(=O)CCc2ccc(C(=O)C[n+]3ccc(C)cc3)cc2)cc1`: the growth inhibition in assay [1] is 41.1%; in assay [2], -1.85%; in assay [3], 34.3%; in assay [4], -6.4%; in assay [5], -3.95%; in assay [6], 11.1%.
Turning to `CNC(=O)CN(CC(=O)NC)C(=O)NC`, the growth inhibition in assay [1] was 9.95%; in assay [2], 7.3%; in assay [3], -18%; in assay [4], -3.65%; in assay [5], -2.35%; in assay [6], 1.55%.
`CCCCSc1n[nH]c(C2CCC(=O)N2Cc2ccccc2)n1` (stereo not given): the growth inhibition in assay [1] was -14.8%; in assay [2], -19.1%; in assay [3] it was -0.8%; in assay [4], -12.9%; in assay [5], -3.5%; in assay [6], -6%.

The record behind these values is PubChem BioAssay (NCI).
